Results filed as inconclusive are left out. Calls of active or inactive are those of the source. Cut-off read from the data, not from the text of the source: active = fluorescence slope change above about 50%; inconclusive = mostly about 31% to 49%; inactive = weaker than that.

As a reminder, the inhibition is the relative decrease from the control value, in per cent.

For one experiment, the target named is ATP-dependent translocase ABCB1 (Homo sapiens) (UniProt P08183). The experiment in a line: MDR1 (ABCB1) efflux transporter inhibition, cell-based (AID 377). To be noted: MDR1-expressing cells, fluorescent substrate accumulation slope; stronger effect = higher value; concentration not given here.
Sequence of ATP-dependent translocase ABCB1 (Homo sapiens) (P08183 whole entry, looked up): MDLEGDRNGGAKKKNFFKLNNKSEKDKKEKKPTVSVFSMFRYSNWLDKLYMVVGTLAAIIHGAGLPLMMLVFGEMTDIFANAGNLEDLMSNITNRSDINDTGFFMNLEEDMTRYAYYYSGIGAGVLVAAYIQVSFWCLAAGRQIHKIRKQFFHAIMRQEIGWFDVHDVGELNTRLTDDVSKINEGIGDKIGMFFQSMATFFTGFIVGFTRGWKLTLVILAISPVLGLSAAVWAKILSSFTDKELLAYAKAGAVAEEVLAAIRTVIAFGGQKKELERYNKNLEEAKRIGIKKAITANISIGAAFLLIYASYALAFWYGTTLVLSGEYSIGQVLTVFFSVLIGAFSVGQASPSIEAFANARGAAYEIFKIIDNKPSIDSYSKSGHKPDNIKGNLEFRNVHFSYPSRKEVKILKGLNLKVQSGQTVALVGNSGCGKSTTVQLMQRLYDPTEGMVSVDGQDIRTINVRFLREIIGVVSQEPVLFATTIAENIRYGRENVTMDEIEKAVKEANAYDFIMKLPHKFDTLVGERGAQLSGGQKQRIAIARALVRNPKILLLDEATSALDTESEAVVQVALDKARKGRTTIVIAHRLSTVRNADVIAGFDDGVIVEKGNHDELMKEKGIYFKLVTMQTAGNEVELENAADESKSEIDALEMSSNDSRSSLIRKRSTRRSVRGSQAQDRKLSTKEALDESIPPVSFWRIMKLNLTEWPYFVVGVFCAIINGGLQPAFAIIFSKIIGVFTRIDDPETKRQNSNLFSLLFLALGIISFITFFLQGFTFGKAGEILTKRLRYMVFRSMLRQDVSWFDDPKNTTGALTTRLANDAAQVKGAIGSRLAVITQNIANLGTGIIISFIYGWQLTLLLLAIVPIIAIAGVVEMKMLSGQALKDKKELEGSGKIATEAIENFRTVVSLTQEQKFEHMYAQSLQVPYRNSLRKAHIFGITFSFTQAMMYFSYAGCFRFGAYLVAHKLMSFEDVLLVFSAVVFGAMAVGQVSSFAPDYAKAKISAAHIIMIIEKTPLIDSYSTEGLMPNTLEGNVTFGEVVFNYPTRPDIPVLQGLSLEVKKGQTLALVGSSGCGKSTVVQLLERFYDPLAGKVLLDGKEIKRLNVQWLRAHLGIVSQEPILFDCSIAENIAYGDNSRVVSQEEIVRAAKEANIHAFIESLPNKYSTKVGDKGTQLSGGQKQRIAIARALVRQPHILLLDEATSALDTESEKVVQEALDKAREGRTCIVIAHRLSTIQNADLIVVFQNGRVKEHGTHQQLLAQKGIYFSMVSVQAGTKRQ
For `CCN(CC)Cc1cc(Nc2ccnc3cc(Cl)ccc23)ccc1O`, the fluorescence slope change is 54.8% (active).
Same read-out and setting: the figure for `CN1CCC(=C2c3ccccc3Sc3ccccc32)CC1` is 107% (active).
Take `CC(C)NNC(=O)c1ccncc1`: the fluorescence slope change is 97.9% (active).
With `Cc1cc2cc3c(C)cc(=O)oc3c(C)c2o1`, the fluorescence slope change was 18.1% (inactive).
The same measure, in the same setting: the figure for `CCn1cc(C(=O)O)c(=O)c2cc3c(cc21)OCO3` is 56.5% (active); for `CCCCC(CC)CN=C(N)NC(N)=NCCCCCCN=C(N)NC(N)=NCC(CC)CCCC` (stereo not drawn) it is 152% (active).

Test system in the next experiment: not listed separately
The experiment in a line: polyglutamine-triggered caspase-3 activation inhibitors, cell-based (AID 1583). To be noted: polyglutamine-induced caspase-3 activation, cell assay; stronger effect = higher value;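 tested at 10 µM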.
As for `Cc1cc(O)cc(C)c1Cl`, the inhibition came out at 0.93%.
On to `CCCCOc1ccc(C(=O)CCN2CCCCC2)cc1`, for which the inhibition was -5.19%.
As for `COc1ccc(C(=O)c2ccccc2)c(O)c1`, the inhibition came out at 16.9%.
For the compound `CC/C(=C(/CC)c1ccc(O)cc1)c1ccc(O)cc1`, the inhibition was 48.1%.
In the case of `CCCCOc1cc(C(=O)NCCN(CC)CC)c2ccccc2n1`, the inhibition is -0.9%.
Consider `CN1CCC(=C2c3ccccc3Sc3ccccc32)CC1`, for which the inhibition was -31.4%.
Still for that read-out and setting: as for `O=C1C(O)=C(O)C(=O)C(O)=C1O`, the figure is 0.61%; as for `CCCCCCCCNC(C)C(O)c1ccc(SC(C)C)cc1` (stereo not drawn), 71.7%.
For `CC(C)NNC(=O)c1ccncc1`, the inhibition is 12.9%.
Same read-out and setting: the figure for `Cc1cc2cc3c(C)cc(=O)oc3c(C)c2o1` is -5.8%.
Take `CCn1cc(C(=O)O)c(=O)c2cc3c(cc21)OCO3`: the inhibition is -14.8%.
In the case of `CC1=NN(c2ccccc2)C(=O)C1`, the inhibition was -19.6%.
As for `CCCCNc1ccc(C(=O)OCCN(C)C)cc1`, the inhibition is 3.42%.

Test system in the next experiment: not listed separately
The experiment in a line: suppressors of polyQ aggregation in yeast, 75Q-TubU reporter (AID 1593). The following applies: Yeast 75Q polyglutamine aggregation reporter.
The compound `Cc1cc(O)cc(C)c1Cl` registered a score of 0.53.
On the same count and under the same terms, as for `CCCCOc1ccc(C(=O)CCN2CCCCC2)cc1`, the figure is 1.14; as for `COc1ccc(C(=O)c2ccccc2)c(O)c1`, 0.23; as for `CC/C(=C(/CC)c1ccc(O)cc1)c1ccc(O)cc1`, 0.36.
With `CCCCOc1cc(C(=O)NCCN(CC)CC)c2ccccc2n1`, the score came out at 1.3.
The compound `CN1CCC(=C2c3ccccc3Sc3ccccc32)CC1` displayed a score of 1.33.
In turn, `O=C1C(O)=C(O)C(=O)C(O)=C1O` displayed a score of 0.92.
`CCCCCCCCNC(C)C(O)c1ccc(SC(C)C)cc1` (stereo not drawn) gave a score of -1.11.
`CC(C)NNC(=O)c1ccncc1` registered a score of 1.22.
The same measure, in the same setting: as for `Cc1cc2cc3c(C)cc(=O)oc3c(C)c2o1`, the figure is 0.49; as for `CCn1cc(C(=O)O)c(=O)c2cc3c(cc21)OCO3`, 1.16.
Still for that read-out and setting: the figure for `CC1=NN(c2ccccc2)C(=O)C1` is 1.27; for `CCCCNc1ccc(C(=O)OCCN(C)C)cc1` it is 1.3.
As to `CCCCC(CC)CN=C(N)NC(N)=NCCCCCCN=C(N)NC(N)=NCC(CC)CCCC` (stereo not drawn), the score was -1.46.

The record behind these values is PubChem BioAssay.
